Assay [1] is described as follows: qHTS assay to identify small molecule antagonists of the thyroid receptor (TR) signaling pathway - cell viability counter screen (AID 743064). Further: nearly all actives have a fitted effect of over 50% in size. In a few lines:
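GH3.TRE-Luc cells, 4 h pre-plating; cpd + T3 1 nM final; 37 °C 23.5 h; CellTiter-Fluor 30 min; fluorescence read.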
On the technique in general: Quantitative high-throughput screening tests each substance at several concentrations.

Assay [2] is described as follows: qHTS assay to identify small molecule antagonists of the thyroid receptor (TR) signaling pathway (AID 743065). Further: nearly all actives have a fitted effect of over 55% in size. Further: potency means the concentration at half of the fitted maximal effect. A digest of the protocol: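 Antagonism measured as loss of luciferase signal in GH3 cells stably carrying a TRE-luciferase reporter, co-treated with compound and T3 (1 nM final) for 23.5 h at 37 C. Viability was read in the same well by CellTiter-Fluor.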

Assay [3] deals with thyroid hormone receptor (rat, GH3 cells). As to the kind of experiment: qHTS assay to identify small molecule agonists of the thyroid receptor (TR) signaling pathway (AID 743066; calls by dose curve).
Assay [4] can be described thus: qHTS assay to identify small molecule antagonists of the estrogen receptor alpha (ER-alpha) signaling pathway - cell viability counter screen (AID 743074; calls by dose curve;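 further: HEK293 cells carrying ER-alpha-UAS-bla reporter stimulated with 17beta-estradiol; nearly all actives have a fitted effect of over 45% in size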).
For assay [5], the target named is Estrogen receptor (Homo sapiens) (UniProt P03372). As to the kind of experiment: qHTS assay to identify small molecule agonists of the estrogen receptor alpha (ER-alpha) signaling pathway (AID 743075; calls by dose curve;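 further: HEK293 GripTite cells with ER-alpha and UAS-driven beta-lactamase reporter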; further: potency means the concentration at half of the fitted maximal effect).
Assay [6] in a line: qHTS assay to identify small molecule antagonists of the estrogen receptor alpha (ER-alpha) signaling pathway using the BG1 cell line (AID 743080; calls by dose curve;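 further: BG1 cells stimulated with 17beta-estradiol alongside compound; nearly all actives have a fitted effect of over 25% in size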). A digest of the protocol:
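Luciferase inhibition measured with ONE-Glo after 30 min at RT in BG1Luc4E2 cells given test compounds and 17beta-estradiol for 21.5 h at 37 C; CellTiter-Fluor viability read in the same wells beforehand.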

Assay [7] can be described thus: qHTS assay to identify small molecule antagonists of the estrogen receptor alpha (ER-alpha) signaling pathway using the BG1 cell line - cell viability counter screen (AID 743081).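 Further: compound given together with 17beta-estradiol as the ER stimulus; nearly all actives have a fitted effect of over 45% in size.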
Another assay has as its target Aromatase (Homo sapiens) (UniProt P11511). As to the kind of experiment: qHTS assay to identify aromatase inhibitors (AID 743083). Further: nearly all actives have a fitted effect of over 55% in size.
A short description of assay [8]: qHTS assay to identify aromatase inhibitors - cell viability counter screen (AID 743084).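 Further: cells stimulated with testosterone during compound exposure; nearly all actives have a fitted effect of over 55% in size.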
Assay [9] has as its target Aryl hydrocarbon receptor (Homo sapiens) (UniProt P35869). Kind of assay: qHTS assay to identify small molecule that activate the aryl hydrocarbon receptor (AhR) signaling pathway (AID 743085). Further: nearly all actives have a fitted effect of over 15% in size. Further: potency means the concentration at half of the fitted maximal effect.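 On activation: HG2L7.5c1 human HepG2 liver cells with stably integrated DRE-driven firefly reporter.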 In a few lines:
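Luminescence read-out: ONE-Glo reagent, 30 min at room temperature, in HG2L7.5c1 HepG2 reporter cells treated 24 h at 37C. Viability was measured beforehand by CellTiter-Fluor fluorescence after 30 min at 37C.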

The nature of assay [10]: qHTS assay to identify small molecule that activate the aryl hydrocarbon receptor (AhR) signaling pathway - cell viability counter screen (AID 743086). Further: nearly all actives have a fitted effect of over 45% in size. A digest of the protocol: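 Cytotoxicity counter screen: CellTiter-Fluor signal (30 min, 37 C) in 4000 HepG2 cells/well carrying the DRE-luciferase reporter, following 24 h compound exposure at 37 C.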
Assay [11] in a line: qHTS assay to identify small molecule antagonists of the peroxisome proliferator-activated receptor gamma (PPARg) signaling pathway - cell viability counter screen (AID 743194). Further: nearly all actives have a fitted effect of over 55% in size. As to conditions: Potency: co-treated with 50 nM rosiglitazone unless noted. A digest of the protocol:
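Viability was measured as CellTiter-Glo luminescence in GeneBLAzer PPARg UAS-bla HEK293H cells. These cells had been exposed 17 h at 37 C to compounds together with rosiglitazone at 50 nM final, with the beta-lactamase readout taken in the same wells.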

Assay [12] can be described thus: qHTS assay for small molecule agonists of the antioxidant response element (ARE) signaling pathway (AID 743202; active means well fitted activation curve with a large enough effect in the signal ratio in the repeat runs, not every such curve was filed as active; inconclusive means weak or mixed curves, or effect the other way; inactive means no such curve, though single readings can be large or run the other way; the % refers to the signal ratio). A digest of the protocol: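 Quantitative high-throughput format in HepG2 cells bearing an integrated ARE-beta-lactamase reporter. Compound exposure lasted 16 h at 37 C, and fluorescence was read 2 h after adding LiveBLAzer B/G substrate at room temperature.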

The nature of assay [13]: qHTS assay for small molecule agonists of the antioxidant response element (ARE) signaling pathway - cell viability counter screen (AID 743203; calls by dose curve; further: nearly all actives have a fitted effect of over 55% in size). In a few lines:
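Following 16 hrs of compound treatment at 37C, HepG2 cells with an ARE-controlled beta-lactamase gene were lysed with CellTiter-Glo. Luminescence was read after 30 min at room temperature.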

A short description of assay [14]: qHTS assay for small molecule activators of the heat shock response signaling pathway - cell viability counter screen (AID 743209). Further: nearly all actives have a fitted effect of over 50% in size. Further: potency means the concentration at half of the fitted maximal effect. A digest of the protocol: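 Readout: CellTiter-Glo luminescence, 30 min at room temperature. System: HSE-bla HeLa cells, 1500/well, plated overnight. Treatment: compounds in DMSO, 5 h at 37 C.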
The target of assay [15] is Estrogen receptor (Homo sapiens) (UniProt P03372). Kind of assay: qHTS assay to identify small molecule antagonists of the estrogen receptor alpha (ER-alpha) signaling pathway (AID 743069; active means well fitted curve in the direction sought with a large enough effect in the signal ratio in the repeat runs, not every such curve was filed as active; inconclusive means weak or mixed curves, or effect the other way; inactive means no such curve, though single readings can be large or run the other way; the % refers to the signal ratio). A digest of the protocol: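 ER-alpha-UAS-bla GripTite HEK293 line; 2% charcoal-stripped FBS overnight; plated, 4 hr 37C/5% CO2; cpd in DMSO + 17beta-estradiol, 18 hr 37C; LiveBLAzer B/G FRET substrate 2 hr RT; fluorescence intensity.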

For assay [16] the target is unchanged. As to the kind of experiment: qHTS assay to identify small molecule agonists of the estrogen receptor alpha (ER-alpha) signaling pathway using the BG1 cell line (AID 743079). Further: nearly all actives have a fitted effect of over 20% in size. As to conditions: BG1Luc4E2 cells, ERE-luciferase agonist, 22 h; activation: at 70.3 µM (top of the series).
Assay [17] in a line: qHTS assay for small molecule activators of the heat shock response signaling pathway (AID 743210; active means well fitted activation curve with a large enough effect in the signal ratio in the repeat runs, with a control signal flat, not every such curve was filed as active; inconclusive means weak or mixed curves; the % refers to the signal ratio;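 further: HeLa cells with beta-lactamase reporter driven by heat shock elements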). In a few lines:
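HeLa HSE-bla cells, overnight plating; cpd in DMSO 5 h, 37 C; LiveBLAzer B/G FRET substrate 2.5 h RT; fluorescence intensity read.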

Assay [18] deals with Peroxisome proliferator-activated receptor gamma (Homo sapiens) (UniProt P37231). As to the kind of experiment: qHTS assay to identify small molecule agonists of the peroxisome proliferator-activated receptor gamma (PPARg) signaling pathway (AID 743094; active means well fitted activation curve with a large enough effect in the signal ratio in the repeat runs, not every such curve was filed as active; inconclusive means weak or mixed curves, or effect the other way; inactive means no such curve, though single readings can be large or run the other way; the % refers to the signal ratio). In a few lines:
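Compounds dissolved in DMSO were added to PPARg UAS-bla HEK293H cells for 17 h at 37C, and reporter expression was quantified by fluorescence intensity after 1 h with LiveBLAzer B/G FRET substrate.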

The target is the same in assay [19]. Kind of assay: qHTS assay to identify small molecule antagonists of the peroxisome proliferator-activated receptor gamma (PPARg) signaling pathway (AID 743191; calls by dose curve; further: nearly all actives have a fitted effect of over 30% in size). A digest of the protocol: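 Beta-lactamase reporter under UAS control in HEK293H PPARg-bla cells; compound treatment 17 h at 37C. Read-out: fluorescence intensity after 1 h room-temperature incubation with LiveBLAzer B/G FRET substrate.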

Active and inactive are the calls of the source. Unless noted, the call rests on the fitted dose curve; in most records, active means well fitted curve in the direction sought with a large enough effect in the repeat runs; inconclusive means weak or mixed curves; inactive means no such curve, though single readings can be large; an effect the other way counts as inactive or inconclusive.

Sequence of Aromatase (Homo sapiens) (P11511 whole entry, looked up): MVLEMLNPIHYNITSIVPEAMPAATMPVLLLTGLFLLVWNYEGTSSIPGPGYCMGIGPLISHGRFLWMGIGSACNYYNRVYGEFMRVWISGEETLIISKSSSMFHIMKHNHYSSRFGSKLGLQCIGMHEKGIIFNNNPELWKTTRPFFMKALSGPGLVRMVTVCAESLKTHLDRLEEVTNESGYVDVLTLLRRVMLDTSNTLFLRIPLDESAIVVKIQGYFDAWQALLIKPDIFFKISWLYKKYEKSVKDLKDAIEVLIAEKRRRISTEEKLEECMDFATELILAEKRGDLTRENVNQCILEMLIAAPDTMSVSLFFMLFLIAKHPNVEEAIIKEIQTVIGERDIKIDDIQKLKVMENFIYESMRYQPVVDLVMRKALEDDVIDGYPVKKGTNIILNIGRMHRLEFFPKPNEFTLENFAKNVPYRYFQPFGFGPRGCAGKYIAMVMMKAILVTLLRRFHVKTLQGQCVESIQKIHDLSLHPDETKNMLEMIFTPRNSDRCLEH
Sequence of Estrogen receptor (Homo sapiens) (P03372 whole entry, looked up): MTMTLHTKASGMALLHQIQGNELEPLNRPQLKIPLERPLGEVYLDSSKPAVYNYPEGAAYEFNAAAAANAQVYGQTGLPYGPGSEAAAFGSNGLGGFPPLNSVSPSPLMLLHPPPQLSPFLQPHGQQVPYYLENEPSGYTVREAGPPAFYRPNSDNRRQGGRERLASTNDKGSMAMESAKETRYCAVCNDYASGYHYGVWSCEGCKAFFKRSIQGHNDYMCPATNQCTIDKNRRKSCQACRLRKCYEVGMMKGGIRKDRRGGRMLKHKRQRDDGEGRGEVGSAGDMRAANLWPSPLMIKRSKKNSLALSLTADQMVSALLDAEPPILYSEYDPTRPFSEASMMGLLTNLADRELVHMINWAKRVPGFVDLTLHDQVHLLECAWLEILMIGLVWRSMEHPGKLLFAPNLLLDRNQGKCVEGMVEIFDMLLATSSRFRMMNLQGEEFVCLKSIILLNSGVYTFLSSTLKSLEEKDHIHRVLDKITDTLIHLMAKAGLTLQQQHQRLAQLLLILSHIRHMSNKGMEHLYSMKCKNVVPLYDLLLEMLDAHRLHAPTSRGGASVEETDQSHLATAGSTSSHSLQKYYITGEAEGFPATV
Sequence of Peroxisome proliferator-activated receptor gamma (Homo sapiens) (P37231 whole entry, looked up): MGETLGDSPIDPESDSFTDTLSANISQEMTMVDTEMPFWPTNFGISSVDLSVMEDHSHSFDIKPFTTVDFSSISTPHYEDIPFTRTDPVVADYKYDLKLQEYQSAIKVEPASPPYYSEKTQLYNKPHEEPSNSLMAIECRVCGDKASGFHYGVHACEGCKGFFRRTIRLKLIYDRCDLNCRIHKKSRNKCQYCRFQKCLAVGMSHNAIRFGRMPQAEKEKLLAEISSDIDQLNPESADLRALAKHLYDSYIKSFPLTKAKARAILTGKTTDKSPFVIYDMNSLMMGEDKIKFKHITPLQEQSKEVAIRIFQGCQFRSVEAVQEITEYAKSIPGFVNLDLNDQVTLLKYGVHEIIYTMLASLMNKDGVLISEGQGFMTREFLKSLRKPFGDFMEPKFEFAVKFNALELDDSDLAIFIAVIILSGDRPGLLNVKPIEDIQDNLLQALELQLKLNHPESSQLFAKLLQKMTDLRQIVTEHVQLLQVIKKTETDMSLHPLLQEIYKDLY
Sequence of Aryl hydrocarbon receptor (Homo sapiens) (P35869 whole entry, looked up): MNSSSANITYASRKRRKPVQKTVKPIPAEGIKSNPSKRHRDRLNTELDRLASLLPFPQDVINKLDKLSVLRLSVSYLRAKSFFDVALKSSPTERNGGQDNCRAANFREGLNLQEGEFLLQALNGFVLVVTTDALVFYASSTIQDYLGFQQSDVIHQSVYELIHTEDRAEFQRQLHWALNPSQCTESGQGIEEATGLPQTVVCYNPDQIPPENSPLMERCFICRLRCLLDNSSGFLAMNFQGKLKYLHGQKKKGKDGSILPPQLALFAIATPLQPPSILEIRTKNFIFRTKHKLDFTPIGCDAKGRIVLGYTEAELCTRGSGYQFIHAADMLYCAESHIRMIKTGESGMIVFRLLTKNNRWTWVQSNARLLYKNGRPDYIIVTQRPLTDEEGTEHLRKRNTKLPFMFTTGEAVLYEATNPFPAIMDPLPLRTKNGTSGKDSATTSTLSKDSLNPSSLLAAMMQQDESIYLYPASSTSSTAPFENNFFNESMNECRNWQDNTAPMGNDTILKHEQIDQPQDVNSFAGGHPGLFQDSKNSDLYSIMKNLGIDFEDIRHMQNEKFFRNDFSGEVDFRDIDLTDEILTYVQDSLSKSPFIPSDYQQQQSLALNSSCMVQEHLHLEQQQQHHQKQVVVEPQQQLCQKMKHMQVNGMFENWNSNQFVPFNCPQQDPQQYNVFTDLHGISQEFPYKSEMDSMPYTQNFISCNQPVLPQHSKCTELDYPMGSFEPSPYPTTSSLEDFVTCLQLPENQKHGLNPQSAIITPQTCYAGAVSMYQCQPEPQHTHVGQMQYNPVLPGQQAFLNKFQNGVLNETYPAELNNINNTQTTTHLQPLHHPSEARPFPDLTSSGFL

Take `Brc1cccc(-c2ccccc2)c1`: the Potency entry in [1], in assay [2], in [3], in assay [4], in assay [5] and in assay [6] was “inactive” in each case. Besides, the Potency entry (in [7]; with Aromatase (Homo sapiens); in assay [8]; in assay [9]; in assay [10]; in assay [11]) was “inactive” each time. For the same compound, the Potency result in [12], in assay [13] and in assay [14] was “inactive” throughout.

On to `N#CSCc1ccccc1`, for which the Potency entry in [1], in assay [2], in assay [3], in [15], in [4] and in assay [16] was “inactive” in each case. The Potency result (in assay [6]; in assay [7]; in the assay with Aromatase (Homo sapiens); in assay [8]; in assay [9]; in assay [10]) was “inactive” throughout. Further, the Potency result in assay [11], in [12], in [13], in assay [14] and in [17] was “inactive” each time.

Turning to `CC(C)C(Br)C(=O)NC(N)=O` (stereo not given), the Potency result in [1], in assay [2], in assay [3], in assay [15], in assay [5] and in assay [16] was “inactive” throughout. The Potency result (in assay [6]; in [7]; with Aromatase (Homo sapiens); in assay [8]; in assay [9]; in [10]) was “inactive” in each case. For the same compound, the Potency result in assay [18], in assay [11], in assay [13] and in assay [17] was “inactive” throughout.

On to `CCCCC(CC)COC(=O)OOC(C)(C)C` (stereo not given), for which the Potency entry (in assay [1]; in assay [2]; in assay [3]; in assay [4]; in assay [7]; with Aromatase (Homo sapiens)) was “inactive” in each case. The Potency result in [8], in assay [9], in [10], in assay [18], in assay [11] and in [12] was “inactive” in each case. Further, the Potency entry in [13] was “inactive”. Also, the Potency in [14] is 49 µM (active).

Regarding `Cc1cccc(Cc2cnc[nH]2)c1C`, the Potency entry in assay [1], in assay [2], in assay [3], in [15], in assay [5] and in assay [16] was “inactive” in each case. Besides, the Potency entry in assay [6], in assay [7], in assay [8], in assay [10], in [18] and in assay [19] was “inactive” throughout. The Potency entry in [11] and in assay [13] was “inactive” in each case. The Potency in assay [9] is 13.3 µM (active).

For `Cc1cc2c3c(c1)C(c1ccccc1)=N[C@@H](NC(=O)c1ccncc1)C(=O)N3CC2`, the Potency entry in [1], in assay [3], in assay [15], in assay [5], in [16] and in assay [6] was “inactive” in each case. Further, the Potency entry (with Aromatase (Homo sapiens); in [8]; in [9]; in assay [10]; in [12]; in [13]) was “inactive” throughout. Moreover, the Potency result in assay [14] and in assay [17] was “inactive” each time. Also, the Potency in assay [2] is 24.3 µM (active).

For the compound `CNC(=O)O/N=C(\C)C(C)S(C)(=O)=O` (stereo not given), the Potency entry (in assay [1]; in assay [2]; in [3]; in [4]; in assay [7]; with Aromatase (Homo sapiens)) was “inactive” each time. Further, the Potency result in assay [8], in assay [9], in assay [10], in [19], in assay [11] and in assay [12] was “inactive” each time. For the same compound, the Potency result in assay [13] and in [14] was “inactive” throughout.

With `Oc1ccc(Cl)c(Cl)c1`, the Potency result (in [1]; in [3]; in assay [4]; in [6]; in assay [7]; in the assay with Aromatase (Homo sapiens)) was “inactive” each time. In addition, the Potency entry in [8], in assay [9], in [10], in assay [13], in [14] and in assay [17] was “inactive” throughout. The results for the Potency in [2] and in [5] were 60.2 µM (active) and 60.7 µM [inconclusive] (active), respectively.

For the origin of these results see PubChem BioAssay (Tox21).
